This is a sample that favours compounds with a hit; in the whole collection about 5.2% have one here.
SMARCA2 activ – activators of SMARCA2 function; hit rate 1% among 370,000; activation, % at 9.1 µM; MG213 cells, MMTV-luciferase reporter, dexamethasone, overnight; AID 652017; in the data active = activation above about 7.8%
GRIN3A LBD mod – NR3A (human) ligand-binding domain modulation; hit rate 2.5% among 340,000; Tm shift relative to glycine control, % at 25 µM; NR3A LBD differential scanning fluorimetry, Tm shift; 0% = protein alone, 100% = glycine-bound protein; AID 1259313;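 active = melting temperature shift of at least 10% of the positive control shift, at one fixed dose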
NadD block – NadD (S. aureus) enzyme inhibition | hit rate 0.78% among 360,000 | purified NadD enzyme, colorimetric absorbance read-out | inhibition, % at 20 µM | AID 602399; in the data active = inhibition above about 26%
SKN-1 inh – inhibitors of C. elegans SKN-1; hit rate 0.49% among 360,000; C. elegans VP596 Pgst-4::GFP/RFP ratio, acrylamide-induced, 24 h; inhibition, % at 21.8 µM;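 active = interference check ratio from 0.5 to 1.5 plus GFP to RFP signal ratio inhibition reaching or exceeding a fixed threshold, cut at about 30% in these data, passing the limit was not always enough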
esBAF inh – SWI/SNF esBAF complex inhibition; mouse ES cells, Bmi1-luciferase knock-in reporter, 24 h; 100% = twice the neutral-well signal; reporter increase, % at 12.5 µM; hit rate 2% among 350,000; AID 602393; in the data active = activation above about 40%;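 also: a rise in the Bmi1 reporter signal indicates esBAF inhibition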
Vif imaging – inhibitors of HIV Vif | HEK293T cells, Vif self-association by quenched fluorescence, imaging, 24 h | inhibition, % at 7.49 µM | hit rate 0.35% among 340,000; in the data active = inhibition above about 50%, passing the limit was not always enough
Each line names hits and unclear results; the compound was inactive in the other large screens.

COc1ccc(C(=O)CNc2ccccc2C#N)cc1	esBAF inh 50
COc1cc2sc3ccc(C#CC4(O)CCCCC4)cc3c(=O)c2cc1OC	SMARCA2 activ 7.8
Cc1c(C(=O)NCC(C)C)sc2nc(-c3ccc(F)cc3)cn12	esBAF inh 50
O=C(C[C@@H]1C[C@@H]2c3cc(NC(=O)Nc4ccccc4)ccc3O[C@@H]2[C@H](CO)O1)NCc1ccccn1	none (no result: SMARCA2 activ, GRIN3A LBD mod, NadD block, SKN-1 inh, Vif imaging)
CCCn1c(=O)c(C(=O)Nc2ccccc2C)c(O)c2ccccc21	none
Cc1ccc(NC(=O)CN(C)S(=O)(=O)c2cccs2)cc1C	esBAF inh 98.3
CN(c1cccc(NC(=O)CN(c2ccc(C34CC5CC(CC(C5)C3)C4)cc2)S(C)(=O)=O)c1)S(C)(=O)=O	GRIN3A LBD mod 30.1 (no result: SMARCA2 activ)
Cc1nc(S(=O)(=O)c2ccc(Cl)cc2)c(NCc2ccccc2)o1	none
C[C@@H](O)C#Cc1cnc2c(c1)C(=O)N([C@@H](C)CO)C[C@H](C)[C@@H](CN(C)Cc1cccc(C(=O)O)c1)O2	none (no result: SMARCA2 activ, GRIN3A LBD mod, NadD block, SKN-1 inh, Vif imaging)
O=C(OCC(=O)N1CCN(C(=O)c2ccco2)CC1)c1cc(-c2ccco2)nc2ccccc12	NadD block 44 (no result: SMARCA2 activ)
COc1ccccc1-c1ccc2n(c1=O)C[C@H]1[C@H](CO)[C@@H](C(=O)N[C@H](C)c3ccccc3)[C@@H]2N1C	none (no result: SMARCA2 activ, GRIN3A LBD mod, NadD block, SKN-1 inh, Vif imaging)
Cc1nn(C)c(C)c1C(C)NC(=O)c1cc(COc2ccc(F)c(F)c2)on1 (centres undefined)	esBAF inh 51
O=C(C1CCCN(Cc2cccs2)C1)N1CCCCCC1 (centres undefined)	GRIN3A LBD mod 11
Clc1ccc(CSc2cc3c(nn2)-c2ccccc2CC3)cc1	esBAF inh 52
Cc1nc(-c2ccc(NC(=O)Cc3ccccc3)cc2)cs1	esBAF inh 48.6
O=C(Nc1ccncc1)Nc1ccncc1	none (no result: esBAF inh)
COc1ccc2cc(CCNS(=O)(=O)c3ccc(NC(C)=O)cc3)c(=O)[nH]c2c1	Vif imaging 57
C[C@H]1CN([C@@H](C)CO)C(=O)c2cc(NC(=O)c3ccncc3)ccc2O[C@@H]1CN(C)S(C)(=O)=O	none (no result: SMARCA2 activ, GRIN3A LBD mod, NadD block, SKN-1 inh, Vif imaging)
Cc1ccc(Nc2nc(N/N=C/c3c[nH]c4ccccc34)nc(N3CCOCC3)n2)cc1	GRIN3A LBD mod 29 (no result: esBAF inh)
CC(C)NC(=O)N(C)C[C@H]1Oc2ncc(C#CCc3ccccc3)cc2C(=O)N([C@@H](C)CO)C[C@H]1C	none (no result: SMARCA2 activ, GRIN3A LBD mod, NadD block, SKN-1 inh, Vif imaging)
C=CCn1cc(/C=N\NC(=O)c2cc3c(ccc4ccccc43)o2)c2ccccc21	none
O=C(Nc1ccc(NC(=O)C2CCCCC2)cn1)c1ccco1	GRIN3A LBD mod 16
COc1ccc(C2=Nc3ccccc3N(C(=O)Cc3cc(OC)cc(OC)c3)C2C(=O)NC(C)C)cc1 (centres undefined)	none (no result: GRIN3A LBD mod, NadD block, esBAF inh, Vif imaging)
C=CCNc1nc(N)c(C(=O)Nc2cc(C)on2)s1	none (no result: GRIN3A LBD mod)
COc1ccc(CN(C)C[C@@H]2Oc3ccc(NC(=O)C4CC4)cc3CC(=O)N([C@H](C)CO)C[C@H]2C)cc1	none (no result: SMARCA2 activ, GRIN3A LBD mod, NadD block, SKN-1 inh, Vif imaging)
Cc1ccc(NC(=O)c2nc[nH]c2C(=O)NCCCNC(=O)c2[nH]cnc2C(=O)Nc2ccc(C)cc2)cc1	none (no result: SMARCA2 activ)
O=C1CC(Nc2ccccc2)C(=O)N1CCc1ccccc1 (centres undefined)	none (no result: esBAF inh)
CC1=Nc2ccc(C)cc2/C1=C/c1c(N)n2nc(CC(=O)N3CCOCC3)sc2nc1=O	SKN-1 inh 37.5
COc1ccc(CS(=O)(=O)CC(C)(O)c2ccccc2Cl)cc1 (centres undefined)	GRIN3A LBD mod 16
COc1ccc(-c2nnc(SCC(=O)N3CCCC3=O)n2N)cc1OC	GRIN3A LBD mod 19
Cc1ccc(NC(=O)c2ccc3nc[nH]c3c2)c(O)c1	esBAF inh 51
Cc1ccc(OCC(=O)NNC(=O)c2ccc(NC(=O)C3CC3)cc2)c(C)c1	GRIN3A LBD mod 28
CCOC(=O)c1sc(NC(=O)c2cc3ccccc3o2)nc1C	none (no result: esBAF inh)
C[C@H](CO)N1C[C@H](C)[C@H](CN(C)C(=O)Nc2ccccc2)Oc2ccc(NC(=O)Cc3ccccc3)cc2CC1=O	none (no result: SMARCA2 activ, GRIN3A LBD mod, NadD block, SKN-1 inh, Vif imaging)
CCOc1ccccc1NC(=O)CCC(=O)Nc1nnc(C2CCCCC2)s1	GRIN3A LBD mod 15
Cc1ccc2ncnc(Nc3cccc([N+](=O)[O-])c3)c2c1	SKN-1 inh 38
Cc1nc2sccn2c(=O)c1S(=O)(=O)NCC1CCN(Cc2ccccc2Cl)CC1	GRIN3A LBD mod 12
Cc1[nH]n(C(N)=S)c(=O)c1N=Nc1cc(C(F)(F)F)ccc1Cl	GRIN3A LBD mod 12
O=C(CSc1nnc(-c2ccncc2)s1)Nc1ccc(Cl)c(C(=O)O)c1	Vif imaging 54
c1cncc(Nc2c3ccccc3nc3ccccc23)c1	none
COC(=O)C1=C(C)NC(=O)/C1=C\c1cc(C)n(-c2cccc(C)c2)c1C	NadD block 32
CCOC(=O)c1ccc(NC(=O)c2nn(C)cc2Br)cc1	esBAF inh 51
O=C(C[C@@H]1C=C[C@@H](NC(=O)NC2CCCCC2)[C@H](CO)O1)NCc1ccc(F)cc1	none (no result: SMARCA2 activ, GRIN3A LBD mod, NadD block, SKN-1 inh, Vif imaging)
Cc1oc(C(C)(C)C)cc1C(=O)Nc1ccc(C(=O)O)cc1	esBAF inh 76.1 (no result: Vif imaging)
CCCn1c(=S)[nH]c2sc3c(c2c1=O)CCCC3	none
O=C(NCCc1c[nH]c2ccccc12)c1cc2sccc2n1Cc1ccccc1	none
COCC(=O)N1[C@@H](CO)[C@@H]2c3ccccc3NC[C@@H]21	none (no result: SMARCA2 activ, GRIN3A LBD mod, NadD block, SKN-1 inh, Vif imaging)
CC(C)c1cn(CC[C@H]2CC[C@@H](NC(=O)C3CCCC3)[C@H](CO)O2)nn1	none (no result: SMARCA2 activ, GRIN3A LBD mod, NadD block, SKN-1 inh, Vif imaging)
CCC(=O)N1[C@H](CN(C)C(C)=O)[C@H](c2ccc(-c3cccnc3)cc2)[C@@H]1CO	none (no result: SMARCA2 activ, GRIN3A LBD mod, NadD block, SKN-1 inh, Vif imaging)
CCCc1ccc2oc(C(=O)N(C)Cc3nccs3)c(C)c2c1	esBAF inh 52
C[C@H](CO)N1C[C@H](C)[C@H](CN(C)C(=O)Nc2ccc3c(c2)OCO3)Oc2ccc(NC(=O)CCN3CCOCC3)cc2C1=O	none (no result: SMARCA2 activ, GRIN3A LBD mod, NadD block, SKN-1 inh, Vif imaging)
CCC(=O)N(C)C[C@@H]1Oc2ncc(C#CC(C)(C)O)cc2C(=O)N([C@H](C)CO)C[C@H]1C	none (no result: SMARCA2 activ, GRIN3A LBD mod, NadD block, SKN-1 inh, Vif imaging)
CC(C)NC(=O)c1ccc(COc2ccc(C(C)(C)C)cc2)o1	GRIN3A LBD mod 16.1
O=c1cc(-c2ccccc2)oc2ccc(Br)cc12	SMARCA2 activ 7.8
C[C@@H]1CN([C@@H](C)CO)C(=O)c2cc(NC(=O)Cc3ccccc3)ccc2O[C@@H](C)CCCCO[C@@H]1CN(C)S(=O)(=O)c1ccc(F)cc1	none (no result: SMARCA2 activ, GRIN3A LBD mod, NadD block, SKN-1 inh, Vif imaging)
CC(=O)Nc1ccc2c(c1)Cc1ccc(Cl)cc1-2	esBAF inh 46
C[C@H]1CN([C@@H](C)CO)C(=O)c2cc(NC(=O)CCCN(C)C)ccc2O[C@H]1CN(C)S(=O)(=O)c1cccs1	none (no result: SMARCA2 activ, GRIN3A LBD mod, NadD block, SKN-1 inh, Vif imaging)
O=c1/c(=C\c2cccnc2)sc2nc3ccccc3n12	esBAF inh 66 (no result: SMARCA2 activ, Vif imaging)
Cc1cccc(N2CCN(C(=O)c3ccc4nccnc4c3)CC2C)c1 (centres undefined)	none (no result: esBAF inh)

Assay outcomes (PubChem BioAssay)
